Laboratory results as given in PubChem BioAssay AID1376 (SRMLSC, 2008).
The whole screen tested about 220,000 compounds, of which about 530 (0.24%) were called active. The full list was thinned out, with actives kept by preference. Measured potencies and affinities stand elsewhere. Values without a mark were called inactive. Rule as the data show it: active = inhibition above about 13%; inconclusive = no clear call, values can overlap the other calls; inactive = below that.

These molecules were tested against Bifunctional protein GlmU (Mycobacterium tuberculosis (strain ATCC 25618 / H37Rv)) (UniProt P9WMN3) (assay: inhibition of mycobacterial GlmU enzyme – biochemical, glucosamine-1-phosphate acetyltransferase (AID 1376;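 also: 0% = complete reaction with vehicle and 100% = reaction without substrate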)). Conditions: M. tuberculosis GlmU acetyltransferase enzyme assay; stronger effect = higher value;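 tested at 30 µM in the primary screen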.
Sequence of Bifunctional protein GlmU (Mycobacterium tuberculosis (strain ATCC 25618 / H37Rv)) (P9WMN3 whole entry, looked up): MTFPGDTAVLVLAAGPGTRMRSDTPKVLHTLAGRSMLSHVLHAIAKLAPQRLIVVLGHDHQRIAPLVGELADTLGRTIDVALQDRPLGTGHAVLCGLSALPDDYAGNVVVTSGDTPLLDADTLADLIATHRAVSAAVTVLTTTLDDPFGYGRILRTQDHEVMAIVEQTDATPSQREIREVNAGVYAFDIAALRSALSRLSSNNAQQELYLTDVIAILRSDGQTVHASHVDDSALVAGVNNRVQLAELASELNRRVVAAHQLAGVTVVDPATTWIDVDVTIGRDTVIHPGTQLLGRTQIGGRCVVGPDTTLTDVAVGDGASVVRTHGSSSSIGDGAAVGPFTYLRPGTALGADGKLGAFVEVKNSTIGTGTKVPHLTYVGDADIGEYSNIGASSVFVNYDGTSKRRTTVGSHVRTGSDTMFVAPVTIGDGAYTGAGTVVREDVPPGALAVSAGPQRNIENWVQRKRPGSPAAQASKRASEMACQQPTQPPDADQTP
Molecule `Cc1cc(C)n2nc(SCCOc3ccccc3)nc2n1` has an inhibition of -0.25%. Molecule `O=C(CSc1ncn[nH]1)NCCOc1ccccc1` has an inhibition of -0.55%. `Cc1ccccc1CSc1nnc(-c2ccco2)n1Cc1ccco1` gave an inhibition of 1.77%. For `O=C(Nc1nnc(-c2ccccc2)o1)NC1CCCCC1`, the inhibition was 0.77%. In the case of `Cc1ccccc1S(=O)(=O)NC1OC(=O)C(Cl)=C1Cl` (stereo not drawn), the inhibition is reported as 9.45%. Molecule `O=C(NCCO)C(c1ccccc1)c1ccccc1` has an inhibition of -1.82%. `O=S(=O)(O)c1cccc(N=Nc2c(O)ccc3ccccc23)c1` showed an inhibition of 3.89%. With `CCOC(=O)c1cc(-c2ccc(/C=C3/C(=O)NC(=O)C(C#N)=C3C)o2)ccc1Cl` the inhibition was -3.05%. For `Cc1ccc(CCNC(=O)CN(C)S(=O)(=O)c2ccc3c(c2)c(=O)n(C)c(=O)n3C)cc1`, the inhibition was 2.34%. In the case of `Nc1ncc(N=Nc2cc(C(=O)O)ccc2Cl)s1`, the inhibition is reported as 13.8% (active). `Cc1oc2c(C)c(O)ccc2c(=O)c1-c1cnn(-c2ccccc2)c1` showed an inhibition of -1.79%. In the case of `CCC(c1nnnn1CCC(C)C)N1CCC(C(N)=O)CC1` (stereo not drawn), the inhibition is reported as 2.94%. In the case of `CC(C)COc1ccc(C2NC(=O)NC2=O)cc1` (stereo not drawn), the inhibition is reported as -0.34%. For `O=C(COC(=O)c1c[nH]c(=O)[nH]c1=O)NCc1ccccc1`, the inhibition was 13.3% (active). With `COc1ccc(/C=C2\CCc3c2nc2ccccc2c3C(=O)O)cc1OC` the inhibition was -1.01%. Molecule `CC1=C(C#N)c2nc(N)c(C#N)c(C)c2/C1=C\c1ccc(C)cc1` has an inhibition of 2.53%. `O=C1CC2(CCCCC2)Oc2ccc(Cl)cc21` gave an inhibition of -3.86%. `O=C(NCc1ccccc1)c1ccc2c(=O)[nH]c3c(C(=O)NCC4CCCO4)sc(=S)n3c2c1` (stereo not drawn) showed an inhibition of 4.19%. In the case of `O=[N+]([O-])c1cccnc1N1CCOCC1`, the inhibition is reported as 1.56%. Work on `COc1ccc(CC(=O)Nc2c3c(nn2-c2cccc(C)c2C)CS(=O)C3)cc1` (stereo not drawn) yielded an inhibition of 0.63%. With `N#C/C(=C\c1ccc([N+](=O)[O-])cc1)c1ccccn1` the inhibition was 3.91%. With `CSc1nc(Cl)cc(N2CCOCC2)n1` the inhibition was 3.3%. Work on `O=c1cc(O)c2c(=O)n(-c3ccccc3)c3ccccc3c2o1` yielded an inhibition of 0.8%. For `Cn1cnc([N+](=O)[O-])c1S(=O)(=O)c1cccc(Cl)c1`, the inhibition was 14.8% (active). `Cc1cc(C)c(C(=O)COC(=O)c2cc([N+](=O)[O-])ccc2NCCO)cc1C` was tested, and the inhibition was 0.91%. In the case of `CCn1ncc2c(OCc3ccc(C#N)cc3)cc(C)nc21`, the inhibition is reported as 13% (active). Work on `Cc1ccc(OCC(=O)N/N=C\c2ccc(C)o2)c(C)c1` yielded an inhibition of 1.64%. In the case of `CCOC(=O)C1(C)C=C(Nc2ccc(NC(C)=O)cc2)C(=O)N1c1ccc(NC(C)=O)cc1` (stereo not drawn), the inhibition is reported as 14.8% (active). `O=C(CN(Cc1cccs1)C(=O)CNS(=O)(=O)c1ccc(F)cc1)NCC1CCCO1` (stereo not drawn) showed an inhibition of 3.23%. `O=C(CSc1nnc(-c2ccncc2)o1)NC1C2CC3CC(C2)CC1C3` (stereo not drawn) gave an inhibition of 1.35%. `CCOc1ccccc1-c1c2cc(O)c(=O)cc-2oc2cc(O)c(O)cc12` showed an inhibition of -3.1%. Work on `CC1(C)Cc2c(C#N)c(N)n(-c3ccccc3)c(=O)c2CO1` yielded an inhibition of -3.12%. `CC1CN(c2ccc([N+](=O)[O-])c(NCCOc3ccccc3)c2)CCN1` (stereo not drawn) showed an inhibition of 1.45%. For `O=C1CCCC(O)=C1N=Nc1ccc(Cl)c(Cl)c1`, the inhibition was 0.41%. With `Cc1ccc(C(=O)C2CCN(CC(=O)NC3CCCCC3)CC2)cc1` the inhibition was 1.4%. With `COc1cc(C(=O)N2CCN=C2c2ccccc2)cc(OC)c1OC` the inhibition was -4.46%. `CCn1c(-c2ccc(N)cc2)nc2ccccc21` was tested, and the inhibition was 4.62%. For `Nc1ccc(S(=O)(=O)N2CCCC2)cc1Cl`, the inhibition was 0.44%. `Cc1cc2nc(=O)c(/C=C3\C=Nc4ccccc43)c(N)n2o1` gave an inhibition of -5.38%. Work on `N=C1/C(=C\c2ccc(-c3cc(Cl)cc(Cl)c3)o2)C(=O)N=C2SC=C(c3ccccc3)N12` yielded an inhibition of -7.2%. In the case of `Cc1ccccc1C(=O)NNC(=O)CSc1nnc(-c2ccncc2)n1-c1ccccc1`, the inhibition is reported as -3.22%. Work on `Cc1ccc(Sc2cc(C(F)(F)F)nc(N(C)C)n2)cc1` yielded an inhibition of -0.68%. `O=C(NNS(=O)(=O)c1ccc(Cl)cc1)c1sccc1-n1cccc1` was tested, and the inhibition was -3.47%. In the case of `COc1ccc([N+](=O)[O-])c(S(=O)(=O)c2ccc(Cl)cc2)n1`, the inhibition is reported as 13.8% (active). Molecule `O=[N+]([O-])c1ccc2[nH]nc(-c3ccccc3)c2c1` has an inhibition of 4.82%. `O=C1CCC(=O)N1CNc1ccc(Oc2ccccc2)cc1` was tested, and the inhibition was 4.2%. `CCOc1ccc(N=Nc2c(=O)[nH]n3c(=O)c4c([nH]c23)CCCC4)cc1` gave an inhibition of 4.96%. `CCS(=O)(=O)Nc1cccc(-c2nc3cccnc3s2)c1` was tested, and the inhibition was 14.4% (active). For `O=C(O)c1cc(O)ccc1-c1ccc(O)cc1`, the inhibition was 0.42%. `Cc1ccc(OCC(=O)Nc2ccc(S(=O)(=O)N3CCCCC3)cc2)c([N+](=O)[O-])n1` showed an inhibition of -4.33%. For `CC(C)N(Cc1ccccc1)C(=O)Cn1c(=O)cnc2ccccc21`, the inhibition was -0.29%. `CCOc1ccccc1NC=C1C(=O)OC2(CCCCC2)OC1=O` was tested, and the inhibition was -1.31%. With `Cc1c(Cl)c([N+](=O)[O-])nn1CCCC(=O)Nc1c(Cl)cccc1Cl` the inhibition was 13.8% (active). For `O=[N+]([O-])c1cccc(/C=N/Nc2ccccn2)c1`, the inhibition was 0.69%. `CCC(=O)NC1CCN(C(=S)NC)CC1` was tested, and the inhibition was -4.03%. `COC(=O)CCN(C(=O)c1cccc([N+](=O)[O-])c1)c1ccccn1` was tested, and the inhibition was 2.81%. For `Cc1ccccc1-c1nnc(SCC#N)o1`, the inhibition was 5.25%. With `COc1cccc(C2C=C(c3ccc(Br)s3)Nc3ncnn32)c1OC` (stereo not drawn) the inhibition was 0.77%. `COc1cc(/C=C2/SC(=Nc3ccc(O)cc3)NC2=O)ccc1O` gave an inhibition of 35.3%. `COc1cc(/C=c2\sc3n(c2=O)C(c2ccccc2)C(c2ccccc2)=NN=3)ccc1O` (stereo not drawn) showed an inhibition of -0.15%. Molecule `O=C(O[C@@H]1OC2COC(=O)c3cc(O)c(O)c(O)c3-c3c(cc(O)c(O)c3O)C(=O)O[C@@H]([C@H]1O)[C@@H]2O)c1cc(O)c(O)c(O)c1` has an inhibition of 30.4%. With `Cc1cccc(N=C2NC(=O)/C(=C/C=C/c3ccco3)S2)c1` the inhibition was 13.5% (active). In the case of `CC1(C)CC(=O)C2=C(C1)NC(=O)CC2c1ccc(N(CCC#N)CCC#N)cc1` (stereo not drawn), the inhibition is reported as -4.28%. `O=C(Nc1cccc(N2CCCC2)c1)c1cccs1` was tested, and the inhibition was -6.15%. `CCN(CC)c1ccc(C(=O)O)cc1` showed an inhibition of -1.49%. In the case of `CC1=C(C/C(C)=C/c2ccccc2)/C(=C/CO)[C@H](O)[C@](C)(O)C12CC2`, the inhibition is reported as 13.9% (active). For `CCOC(=O)CNC(=O)CSc1nc(N)cc(N)n1`, the inhibition was 1.79%. For `O=C(Cc1cc(=O)[nH][nH]1)N/N=C/C=C/c1ccccc1`, the inhibition was 3.75%. Work on `Cc1c(Br)c(=O)oc2c(Br)c(O)ccc12` yielded an inhibition of 4.5%. With `CCCCn1c(SCC(=O)NCc2ccccc2)nc2ccc(N3CCOCC3)cc2c1=O` the inhibition was 14.2% (active). In the case of `CC1(C)CC(=O)C2=C(C1)N(CCN1CCOCC1)C1=C(C(=O)CC(C)(C)C1)C2c1ccc(Cl)c([N+](=O)[O-])c1`, the inhibition is reported as 4.94%. Molecule `CN(C)S(=O)(=O)c1cccc(NC(=S)N/N=C/c2cc(Br)ccc2O)c1` has an inhibition of -0.84%. In the case of `CCc1ccc(NS(=O)(=O)c2ccc3[nH]cc(C(=O)N(C)Cc4ccco4)c(=O)c3c2)cc1`, the inhibition is reported as 1.75%. Work on `Cc1cc(C)n2nc(CC(=O)NCc3ccc(F)cc3)nc2n1` yielded an inhibition of 3.44%. `O=C(CSCc1ccc(Cl)cc1Cl)Nc1ccccc1C(=O)Nc1ccc(C(=O)O)cc1` showed an inhibition of -3.25%. For `COc1cc(/C=C2\SC(=Nc3ccc(O)cc3)NC2=O)cc(OC)c1OC`, the inhibition was -1.9%. For `COc1cccc2c(=O)n(CC(=O)N3CCc4ccccc43)ccc12`, the inhibition was 1.33%. Work on `Cc1ccccc1NC(=O)Nc1cc(-c2ccccc2)nn1C` yielded an inhibition of -3.02%. Work on `C=C(C)CNC(=S)N/N=C/c1ccc([N+](=O)[O-])cc1` yielded an inhibition of 3.43%. In the case of `Cc1nc2cc(NC(=O)NCc3ccc4c(c3)OCO4)ccc2o1`, the inhibition is reported as 0.01%. With `CCN(CC)C(=O)c1[nH]cnc1C(=O)N[C@@H](C)C(=O)OC(C)(C)C` the inhibition was -5.07%. With `Cc1c2cc(O)c(=O)cc-2oc2cc(O)c(O)cc12` the inhibition was 27.1% (active). For `O=C(/C=C/NNC(=O)c1ccccc1)c1ccc(Br)cc1`, the inhibition was -1.06%. `COc1ccc(-n2c(C)cc(/C=C/c3nc(O)c([N+](=O)[O-])c(=O)[nH]3)c2C)cc1` was tested, and the inhibition was 10%. For `O=C(Nc1ccc(-c2nc3ccccc3[nH]2)cc1)c1ccc(N2C(=O)CCC2=O)cc1`, the inhibition was -0.75%. In the case of `Cc1cc(C)c(NC(=O)COC(=O)c2cccc3c2C(=O)c2ccccc2C3=O)c(C)c1`, the inhibition is reported as 3.23%. Molecule `Cc1ccc(Nc2c(-c3ccc(N4CCOCC4)cc3)nc3cnccn23)cc1` has an inhibition of -2.79%. Molecule `O=C1CCN(S(=O)(=O)c2ccccc2)CCN1CCOCc1ccc(F)cc1` has an inhibition of -0.16%. `CCN(CC)c1ccc(/C=N/N2CCN(Cc3ccccc3Cl)CC2)c(O)c1` was tested, and the inhibition was 14.1% (active). For `Nc1ncnc(Nc2ccc(S(N)(=O)=O)cc2)n1`, the inhibition was -0.83%. `O=C(CSc1ccccc1C(=O)O)NCC1CCCCC1` was tested, and the inhibition was -4.3%. `CCN1C(=O)CC(N2CCOCC2)C1=O` (stereo not drawn) gave an inhibition of -3.77%. With `Cc1ccc(-c2nc3ccccc3s2)cc1NC(=S)NC(=O)/C=C/c1ccco1` the inhibition was 3.24%. Molecule `CCC(C)(C(=O)NC1CCCC1)N(C)C(=O)c1ccccn1` (stereo not drawn) has an inhibition of -5.14%. With `COc1cc(/C=N/N2C(=O)CSC2=S)ccc1O` the inhibition was -0.65%. With `Cc1ccc2c(C(=O)CN3CCN(c4ccccc4)CC3)c(C)[nH]c2c1` the inhibition was 14.3% (active). `CC1CCN(C(=O)CCCOc2ccc(Cl)cc2)CC1` was tested, and the inhibition was -3.73%. With `Cc1cccc(NNC(N)=S)c1C` the inhibition was 1.37%.
